In the library only some 14% were active in any assay of this set; here they are far more common.
USP28 block = blocks human USP28 ubiquitin-rhodamine cleavage; Q96RU2; inhibition, % at 25 µM; AID 1645857; 47,000 tested, 3% active; purified USP28, Ub-rhodamine cleavage fluorescence, 30 min
Target sequence (Q96RU2 whole entry, looked up): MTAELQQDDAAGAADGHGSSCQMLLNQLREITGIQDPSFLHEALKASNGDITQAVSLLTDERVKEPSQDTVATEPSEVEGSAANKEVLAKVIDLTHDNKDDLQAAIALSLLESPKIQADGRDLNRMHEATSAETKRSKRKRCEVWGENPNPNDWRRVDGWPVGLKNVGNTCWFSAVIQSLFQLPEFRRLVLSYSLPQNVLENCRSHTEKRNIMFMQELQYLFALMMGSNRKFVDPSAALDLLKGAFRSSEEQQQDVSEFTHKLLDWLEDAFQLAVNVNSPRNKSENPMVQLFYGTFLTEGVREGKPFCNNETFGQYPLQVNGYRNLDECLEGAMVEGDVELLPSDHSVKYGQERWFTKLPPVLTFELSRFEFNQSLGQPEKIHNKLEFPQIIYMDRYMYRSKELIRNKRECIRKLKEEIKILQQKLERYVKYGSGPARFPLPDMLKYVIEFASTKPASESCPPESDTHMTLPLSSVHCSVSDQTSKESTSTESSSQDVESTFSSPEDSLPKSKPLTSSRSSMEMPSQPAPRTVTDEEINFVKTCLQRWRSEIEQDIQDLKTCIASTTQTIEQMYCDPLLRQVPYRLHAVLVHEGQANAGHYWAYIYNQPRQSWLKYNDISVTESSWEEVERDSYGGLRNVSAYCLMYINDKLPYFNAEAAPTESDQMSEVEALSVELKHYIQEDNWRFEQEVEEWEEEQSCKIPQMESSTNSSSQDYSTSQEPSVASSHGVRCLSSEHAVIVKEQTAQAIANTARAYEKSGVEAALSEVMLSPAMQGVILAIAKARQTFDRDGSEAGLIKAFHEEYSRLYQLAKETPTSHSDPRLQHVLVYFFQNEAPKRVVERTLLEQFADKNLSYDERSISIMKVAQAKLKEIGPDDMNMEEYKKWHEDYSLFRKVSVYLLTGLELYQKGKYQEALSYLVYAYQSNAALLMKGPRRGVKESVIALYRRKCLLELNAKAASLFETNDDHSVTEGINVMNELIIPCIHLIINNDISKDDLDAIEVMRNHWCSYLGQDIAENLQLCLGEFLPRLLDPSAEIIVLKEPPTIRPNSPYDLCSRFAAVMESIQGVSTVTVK
USP30 inh = inhibitors of human USP30 deubiquitinase; Q70CQ3; purified USP30, Ub-rhodamine cleavage fluorescence; inhibition, % at 25 µM; 47,000 tested, 5.3% active; AID 1645860
USP17 block = human USP17-like deubiquitinase inhibition; A8MUK1; purified USP17, Ub-rhodamine cleavage fluorescence, 3 h; inhibition, % at 50 µM; 47,000 tested, 6.5% active; AID 1645855
USP10 block = human USP10 deubiquitinase inhibition | 47,000 tested, 1.1% active | Q14694 | inhibition, % at 20 µM | purified USP10, Ub-rhodamine fluorescence, 60 min
USP8 block = inhibitors of human USP8 deubiquitinase | purified USP8, Ub-rhodamine cleavage fluorescence, 30 min | P40818 | inhibition, % at 20 µM | 47,000 tested, 4.2% active
An asterisk follows results filed as active; nt = not tested or not shown. No stated cut-off is given here; in the data, active means inhibition above about 30%; inactive means the rest.

SMILES | USP28 block | USP30 inh | USP17 block | USP10 block | USP8 block
O=C(c1ccc(Br)o1)N1CCn2cnnc2C1 | 7.2 | 8.1 | 2.2 | 0.0 | 5.8
Cc1ccc(CNC(=O)CCn2cnc3c(-c4ccccc4)noc3c2=O)cc1 | 5.9 | 27.8 | 14.1 | 0.3 | -2.7
O=C(NC[C@]1(O)CCN(C2CCCCC2)C[C@H]1O)c1cnccn1 | 1.6 | 1.7 | 7.6 | -3.2 | -4.4
Cc1c(S(=O)(=O)NCCc2ccccc2)cc(C(=O)N2CCCCC2)n1C | 3.3 | 24.2 | 10.5 | -0.3 | 25.7
CCc1noc(C2(NC(=O)Cc3c[nH]c4ccccc34)CCCCC2)n1 | -22.6 | -78.9 | -19.0 | -8.7 | -22.0
CC1(C)CC(=O)C2=C(C1)Nc1ccccc1N(C(=O)c1ccccc1)C2c1c(F)cccc1Cl (configuration not stated) | -8.2 | -87.3 | -28.2 | -7.0 | -17.7
O=C(Nc1ccc(F)cc1)Nc1ccccc1OCc1cc(=O)n2ccccc2n1 | 31.0* | 46.4* | 41.2* | 24.5 | 42.8*
O=C(CNc1ccc(F)cc1F)Nc1ccc2c(c1)OC(F)(F)O2 | 49.1* | -6.5 | -0.3 | 7.2 | 2.6
O=c1cc(CN2CCOCC2)nc2nc(NCc3ccccc3)[nH]n12 | 2.2 | 23.2 | 11.0 | -10.5 | 27.0
COc1ccccc1C1CN(C(C)=O)CCN1C(=O)c1cnco1 (configuration not stated) | 4.4 | 13.1 | 5.5 | -0.6 | 7.1
COc1ccc(OC)c(NC(=O)C2=C(C)Nc3ncnn3C2c2ccccc2OCc2ccc(C)cc2)c1 (configuration not stated) | -2.6 | -19.7 | 58.3* | -6.6 | 0.8
Cc1ccc(S(=O)(=O)N2CC(C(=O)NC3CCCCC3)C3(CCOCC3)C2)cc1 (configuration not stated) | 15.8 | 31.1* | 15.8 | 1.5 | 21.5
CCc1cc2c(NCc3ccc(F)cc3)ncnc2s1 | 13.5 | 26.8 | 32.3* | 1.7 | 18.0
Cc1cc(C(=O)Nc2ccc3nc(N4CCN(c5ncccn5)CC4)cc(C)c3c2)ccc1[N+](=O)[O-] | 0.9 | 25.5 | 73.4* | 2.6 | 2.8
Cc1cc(C(=O)N2CC(C(=O)Nc3cccc(-c4csc(C)n4)c3)C2)no1 | -6.4 | -16.5 | -16.6 | -2.1 | -67.0
CCC(=O)Nc1cc(=O)[nH]c2nc(-c3ccc(OC)cc3)nn12 | 4.7 | -105.8 | 6.6 | 1.0 | 14.6
O=C1N[C@@H]2CCN(C(=O)c3ccncc3)C[C@@H]2C/C=C/CCOc2ccccc21 | -5.5 | -7.0 | -2.9 | -1.4 | 0.0
CCC(C)(C)NC(=O)c1ccc(-c2nc(-c3ccccc3)no2)cc1 | 6.1 | 20.0 | 6.4 | 3.7 | -4.4
Cc1ccc(-n2nnnc2-c2cnc(C)nc2-c2ccc(Cl)cc2)cc1 | -4.7 | 1.0 | -0.9 | -1.3 | -11.8
Cc1ccc(C)c(Cn2nnc3c(=O)[nH]c(C4CCN(C(=O)C5CCCC5)CC4)nc32)c1 | 10.6 | 14.8 | 1.7 | 10.8 | 9.5
Cn1nc(-c2ccccc2)c(COC(=O)c2ccc([N+](=O)[O-])cc2)c1Cl | -3.2 | 11.2 | 59.5* | 7.8 | 4.8
Cc1c(Cl)cccc1NC(=O)c1ccc(N2CCCC2)nn1 | 25.4 | 61.2* | 55.7* | -4.2 | -17.3
O=C(Nc1ccc2snnc2c1)Nc1ccc(F)cc1F | -9.8 | -38.8 | -14.0 | 28.1 | 74.2*
Fc1ccccc1Cc1cnc(C2CCCN(Cc3cscn3)C2)o1 (configuration not stated) | nt | nt | -7.4 | -0.8 | -2.8
COc1cccc(CNC(=O)C2CCCN(c3nnc(N4CCCC4=O)s3)C2)c1OC (configuration not stated) | -16.5 | 9.3 | -7.3 | 0.0 | -25.2
SMILES | USP28 block | USP30 inh | USP17 block | USP10 block | USP8 block
CC(C(=O)NCCc1ccc(S(N)(=O)=O)cc1)n1sc2ccccc2c1=O (configuration not stated) | 15.9 | 38.5* | -0.2 | 1.2 | 1.4
CCN(CC)S(=O)(=O)c1ccc(OC)c(Nc2nc(-c3ccccc3)nc3ccccc23)c1 | 3.0 | -3.0 | 39.0* | 0.4 | 15.4
CC(=O)c1c(O)c2ccccc2n(C2CCCCC2)c1=O | -32.2 | -115.1 | -47.0 | -8.5 | 49.2*
O=c1oc2c3c(c(Cl)cc2c2c1CCCC2)OCN(Cc1ccccc1)C3 | -23.7 | -119.5 | 44.0* | 4.5 | 81.5*
COc1ccc(-c2cc(C(F)F)n3ncc(C(=O)Nc4ccc5c(c4)OCCO5)c3n2)cc1 | 4.8 | 55.9* | 11.0 | 3.2 | 4.2
COc1cccc(-c2noc(N3CCN(c4ccc(F)cc4)CC3)n2)c1OC | -10.2 | -81.4 | -10.2 | 5.7 | -29.9
CC1(C)Cc2c(sc3nc(SCC(=O)Nc4ccccc4)nc(N)c23)CO1 | 31.0* | -179.8 | 16.2 | -1.9 | -10.4
CCCN1Cc2cccc(C(=O)NCc3ccc4c(c3)OCO4)c2C1=O | 35.3* | 15.7 | 8.2 | -2.6 | 8.1
Cc1ccc(S(=O)(=O)NCc2ccc(C(=O)NCCc3ccc(S(N)(=O)=O)cc3)cc2)cc1 | 68.8* | 87.8* | 87.5* | 48.7* | 63.0*
COc1ccc(C(=O)Nc2ccc(C)c(S(=O)(=O)N3CCCCCC3)c2)cc1 | 1.1 | -8.7 | -5.6 | 3.5 | -1.2
O=C(c1cnc2scc(-c3ccccc3)n2c1=O)N1CCOCC1 | -2.5 | 4.4 | -2.9 | -0.1 | -12.5
Cc1ccc(NC(=O)CC(C)CC(=O)Nc2ccc(C(C)C)cc2)cc1Cl (configuration not stated) | 10.6 | 25.8 | nt | 6.7 | 31.2*
Cc1sc2ncnc(OCc3ccc(F)cc3Cl)c2c1C | 57.6* | -4.9 | 14.0 | -6.8 | 20.2
Cc1ccc2cc(NC(=O)CC(CC(=O)O)c3ccccc3)ccc2n1 (configuration not stated) | nt | nt | 53.5* | 5.8 | 6.1
CC(C)CCN1C(=O)C2C(C(=O)Nc3ccc(F)cc3)C3(C)C=CC2(O3)C1C(=O)NC1CCCCC1 (configuration not stated) | 17.5 | 36.3* | 23.8 | 0.9 | 8.0
COc1ccc(-n2nnc(C(=O)Nc3nc(C)c(C)s3)n2)cc1 | 42.0* | 33.7* | 48.1* | -9.8 | -0.5
O=[N+]([O-])c1ccc(N2CCN(c3ncnc4c3[nH]c3ccc(F)cc34)CC2)cc1 | 2.7 | 8.0 | 64.9* | -3.7 | -15.3
CC1(C)CC(=O)C2=C(C1)Nc1ccccc1N(C(=O)C(F)(F)F)C2c1cccs1 (configuration not stated) | 9.9 | -37.5 | 64.1* | -3.3 | 89.1*
O=C1Cc2ccccc2C(=O)N1Cc1cccc(Cl)c1 | -58.5 | -73.6 | 16.7 | 0.8 | 88.4*

Compound activity as filed in PubChem.
